# Hit rate of the full screen: of about 340,000 compounds, about 1,000 (0.29%) were called active. The list is a sample of the results. Potency and affinity values are given separately. A number with no mark means an inactive call. Cut-off read from the data, not from the text of the source: inconclusive = inhibition above about 27% without an active follow-up result; inactive = below that.
# Assay: NS1A inhibition, H1N1 influenza, cell based functional assay (AID 504329)
# Details: percent inhibition, at 12.5 µM, hits give high values
row,SMILES,inhibition [%]
1,Cc1ccc(S(=O)(=O)NCCSc2ncccn2)cc1,2.89
2,C=CCNC(=S)/C(=C(/[O-])c1ccc([N+](=O)[O-])cc1)[n+]1ccccc1,-7.17
3,COc1ccc(C(=O)COC(=O)CCn2nnc(-c3cccc(O)c3OC)n2)cc1,-2.1
4,CN1CCN(C2=C(NS(=O)(=O)c3ccccc3)C(=O)c3ccccc3C2=O)CC1,-2.49
5,CC(=O)Nc1ccc(S(=O)(=O)NC2=C(N3CCN(c4ccc(F)cc4)CC3)C(=O)c3ccccc3C2=O)cc1,27.2
6,NC(=O)C1CCN(C2=C(NS(=O)(=O)c3ccccc3)C(=O)c3ccccc3C2=O)CC1,24.5
7,CC1CCCN(C2=C(NS(=O)(=O)c3ccc(Br)cc3)C(=O)c3ccccc3C2=O)C1 (stereo unspecified),27.1
8,CC1CCN(C2=C(NS(=O)(=O)c3ccc(Cl)cc3)C(=O)c3ccccc3C2=O)CC1,-3.44
9,CN(C(=O)c1cccs1)c1ccc(OCC(=O)N2CCC(C(N)=O)CC2)cc1,-3.1
10,CCOC(=O)C(C#N)=C1CCN(Cc2ccccc2)CC1,-28.1
11,CCOC(=O)/C(C#N)=C1\C(=O)N(Cc2ccccc2)c2ccccc21,13.1
12,O=C(N/N=C/c1cn(-c2ccccc2)nc1-c1cccnc1)c1ccccc1,-7.1
13,O=C(c1ccc2ccccc2n1)N1CCN(c2ccccc2)CC1,-4.44
14,COc1ccc(Nc2ccc3c(c2)=NC2(CCCCC2)[N+]=3[O-])cc1,26.2
15,COc1ccc(NC2=NC3(CCCCC3)N=C(N)N2)cc1,-15.4
16,Cc1ccc(NC(=O)c2ccc(Nc3c([N+](=O)[O-])cc([N+](=O)[O-])cc3[N+](=O)[O-])cc2)cc1,2.68
17,CC(=O)c1ccc(Nc2c([N+](=O)[O-])ccc3nonc23)cc1,6.86
18,COC(=O)C1=C(c2cccc(OC)c2OC)C[C@@H]2CC[C@H]1N2C(=O)NCCS(C)=O (stereo partly specified),-8.82
19,CC1Cc2ccccc2N1C(=O)COC(=O)c1ccc(Cl)c(S(=O)(=O)N2CCOCC2)c1 (stereo unspecified),9.33
20,COC(=O)c1nnn(-c2cccc(Cl)c2)c1C(=O)OC,-5.37
21,O=C(CN(Cc1ccc(F)cc1)C(=O)CCC(=O)Nc1nccs1)NCC1CCCO1 (stereo unspecified),-15.5
22,O=C(Nc1cccc(-n2cnnn2)c1)c1ccc(C(F)(F)F)cc1,-1.71

row,SMILES,inhibition [%]
1,Cc1ccc(S(=O)(=O)c2nc(N3CCOCC3)sc2Cl)cc1,-3.55
2,CC(=O)Nc1ccc(N2N=C(C)C(N=Nc3ccccc3)C2=O)cc1 (stereo unspecified),22.2
3,CC1=NN(c2ccccc2)C(=O)C1N=Nc1ccccc1 (stereo unspecified),-6.95
4,CC1=NN(c2ccccc2)C(=O)C1N=Nc1cccc(O)c1 (stereo unspecified),0.04
5,CC1=NN(c2ccccc2)C(=O)C1N=Nc1ccc(S(N)(=O)=O)cc1 (stereo unspecified),1.05
6,COc1ccc(N2CCN(c3nc4c(C)cccn4c(=O)c3C=C(C#N)C#N)CC2)cc1,-22.9
7,O=C(NNC(=O)c1cccs1)c1ccncc1,-2.62
8,COc1ccc([C@H]2CC(=O)C=C(c3cccc4c3sc3ccccc34)C2)cc1OC,7.03
9,Nc1nc(NC(=O)c2ccco2)nn1-c1ccccc1,5.18
10,Nc1nc(NC(=O)c2ccccc2)nn1-c1ccccc1,-6.76
11,CCCc1cc(N2CCCC(C(=O)NCC)C2)n2ncnc2n1 (stereo unspecified),-10
12,NC(=O)C1(N2CCCCC2)CCN(c2ccc3nnc(-c4ccccc4)n3n2)CC1,-13.3
13,Cc1cc2ccccn2c1C(=O)c1cccc([N+](=O)[O-])c1,4.98
14,COC(=O)c1cc(C(=O)c2c(C)cc3ccccn23)cc([N+](=O)[O-])c1,16.9
15,O=C(NCCC1=CCCCC1)C(=O)NCCc1ccc(Cl)cc1,1.14
16,C=CC[C@@H](CC(=O)N[C@@H](CO)Cc1ccccc1)C(=O)N[C@H](C)COC(=O)[C@@H](CC=C)Cc1ccc(F)cc1,-3.08
17,CCOC(=O)/C(=N\Nc1ncnc2ccccc12)c1ccc(C)cc1,12.6
18,COc1ccc(/C(=N/Nc2ncnc3ccccc23)C(=O)O)cc1,5.64
19,O=C(NCc1ccccn1)Nc1cc(Cl)ccc1Cl,-13.2
20,COc1ccc(CNC(=O)Cn2cc(C(F)(F)F)ccc2=O)cc1,-8.07
21,CN(C)c1ccc(C=C2C(=O)OC(C)(C)OC2=O)cc1,0.66
22,CC1=NN(CCC#N)C(=O)/C1=C/c1ccc(N(C)C)cc1,18.1

row,SMILES,inhibition [%]
1,COc1ccc(/C=C2/C(=O)N(Cc3ccccc3)N=C2C)cc1,-0.08
2,CN(C)c1ccc(/C=C2\C(=O)NC(=O)N(Cc3ccc(F)cc3)C2=O)cc1,-0.15
3,COc1ccc(CCC(=O)OCC(=O)Nc2ccccc2OC(F)F)cc1OC,-3.13
4,CCOC(=O)C(NC(C)=O)(Nc1ccc(S(=O)(=O)Nc2nccs2)cc1)C(F)(F)F (stereo unspecified),-7.42
5,Cc1cccc(-n2c(O)c(C=Nc3cc(O)ccc3C)c3ccccc3c2=O)n1,3.61
6,COc1cc(C2C(C(C)=O)=C(O)C(=O)N2CCN(C)C)ccc1O (stereo unspecified),-16
7,O=C(COC(=O)c1n[nH]c(=O)c2ccccc12)NC1CCCCC1,-3.19
8,COc1cc(NC(=O)CSCc2ccc(Cl)cc2)c(C(=O)O)cc1OC,-10.8
9,O=C(Cc1n[nH]c(=O)c2ccccc12)Nc1cc(Cl)ccc1-n1cncn1,-5.46
10,COc1ccc(C(=O)N/N=C/c2ccc(OC)c(COc3ccc(F)cc3)c2)cc1,-7.91
11,COc1ccc(C(=O)N/N=C/c2ccc(OC)c(COc3ccccc3)c2)cc1,-10.8
12,CCC(CC)NC(=O)CO/N=C/c1ccc(Cl)cc1Cl,2.24
13,O=C(O)C1C2C=CC(C2)C1C(=O)NCCCN1CCOCC1 (stereo unspecified),-16.9
14,C[C@H](CO)N1C[C@H](C)[C@@H](CN(C)S(=O)(=O)c2cccs2)Oc2ccc(NC(=O)c3ccncc3)cc2C1=O,-5.12
15,CCN(CC)Cc1cc(C(=O)O)c(-c2ccccc2)o1,-10.3
16,CC(=O)Nc1ccc(S(=O)(=O)NC2=C(N3CCN(C)CC3)C(=O)c3ccccc3C2=O)cc1,7.96
17,CCN1CCN(C2=C(NS(=O)(=O)c3ccc(Br)cc3)C(=O)c3ccccc3C2=O)CC1,5.79
18,CCOC(=O)C1CCN(C2=C(NS(=O)(=O)c3ccc(Cl)cc3)C(=O)c3ccccc3C2=O)CC1,-27.4
19,NC(=O)C1CCN(C2=C(NS(=O)(=O)c3ccc(Br)cc3)C(=O)c3ccccc3C2=O)CC1,23.9
20,CC1CCCN(C2=C(NS(=O)(=O)c3ccc(Cl)cc3)C(=O)c3ccccc3C2=O)C1 (stereo unspecified),3.15
21,CCOC(=O)C1CCCN(c2nc3ccccc3nc2NS(=O)(=O)c2ccc(C)cc2)C1 (stereo unspecified),-25.9
22,NC(=O)C1CCN(C2=C(NS(=O)(=O)c3ccc(Cl)cc3)C(=O)c3ccccc3C2=O)CC1,-27.5

row,SMILES,inhibition [%]
1,CCOC(=O)C1CCN(C2=C(NS(=O)(=O)c3ccc(Br)cc3)C(=O)c3ccccc3C2=O)CC1,27.6
2,CCCN(CC(=O)Nc1ccccc1C)C(=O)CCNC(=O)c1ccccc1Cl,0.78
3,O=C(c1ccccc1)N1CCCC(C(=O)N2CCc3ccccc3C2)C1 (stereo unspecified),-4.42
4,Cc1ccc(C)c(NCc2n[nH]c(=S)n2-c2ccccc2)c1,-0.26
5,O=C(OC(C(=O)NCC1CCCO1)c1ccccn1)c1cccs1 (stereo unspecified),-1.32
6,COc1ccc(NC(=O)COC(=O)CN2C(=O)C3CCCCC3C2=O)cc1OC (stereo unspecified),-0.56
7,CC(C)C[C@H](NC(=O)C1CCN(C(=O)[C@H](Cc2ccccc2)NC(=O)OC(C)(C)C)CC1)C(=O)O,-7.8
8,COC(=O)CCC(=O)N(CCN(Cc1ccccc1)C(=O)CCC(=O)OC)Cc1ccccc1,8.88
9,Cc1ccc(N=Nc2c(O)[nH]c(=O)[nH]c2=O)cc1S(=O)(=O)Nc1ccc(Br)cc1,9.19
10,CCc1ccc(NC(=O)CN(c2ccc(OC)cc2)S(=O)(=O)c2c(C)[nH]c(=O)[nH]c2=O)cc1,2.97
11,CN1CCN(c2ccc(S(=O)(=O)N3CCCCC3)cc2NC(=O)COc2ccc(F)cc2)CC1,-7.14
12,COc1ccc(C2C(C#N)=C(N)Oc3c2ccc2cccnc32)cc1OC (stereo unspecified),-15.7
13,COc1cc(C2C(C#N)=C(N)Oc3c2ccc2ccccc32)ccc1OCC(=O)Nc1ccc(C)cc1 (stereo unspecified),1.8
14,CCc1ccc(C2C(C#N)=C(N)Oc3cc(N)ccc32)cc1 (stereo unspecified),0.13
15,CC(=O)C1=C(C)OC(N)=C(C#N)C1c1cc2cccc(C)c2nc1Cl (stereo unspecified),-6.22
16,COC(=O)C1=C(C)OC(N)=C(C#N)C1c1cc2cc(C)ccc2nc1Cl (stereo unspecified),11.8
17,N#CC1=C(N)Oc2c(ccc3cccnc23)C1c1ccccc1 (stereo unspecified),25.4
18,C[n+]1cccc(C2C(C#N)=C(N)Oc3c2ccc2ccccc32)c1 (stereo unspecified),-17.7
19,CCOC(=O)C1=C(C)OC(N)=C(C#N)C1c1cc2cc(C)ccc2nc1N1CCCCC1 (stereo unspecified),-5.59
20,CC(C)(C)c1ccc(CN(Cc2ccccc2)C(c2ccccn2)c2nnnn2C(C)(C)C)cc1 (stereo unspecified),9.19

# From PubChem BioAssay AID504329 (Southern Research Specialized Biocontainment Screening …, 2011)
